Screens: PubChem BioAssay, several laboratories
KKLEB cytotox: cytotoxicity in KKLEB CF airway cells, primary screen, cytotoxicity control for CF NF-kB inhibitor project, cell-based, uHTS, fluorescence assay plates; KKLEB CF airway cells viability, ATPlite luminescence, overnight; hits give low values; cells stimulated with P. aeruginosa culture filtrate; activity change (cytotoxicity), % at 5 µM; 0.36% of 360,000 active; AID 602141, 2011;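 active = corrected activity change at or below -50% at 5 µM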
Peg3 promoter: Peg3 promoter-driven luciferase inhibitors, primary screen, cell-based, HeLa, luciferase luminescence. 1.7% of 360,000 active. HeLa PEG-Prom luciferase reporter, overnight. inhibition, % at 20 µM. AID 588405, 2011;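 active = inhibition of at least 50% at 20 µM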
TRPM1 prom inh: inhibitors of MITF-dependent TRPM1 promoter reporter, primary screen, cell-based, SK-MEL-5, single point, luciferase. 0.83% of 330,000 active. inhibition, % at 12.5 µM. AID 488899, 2010. SK-MEL-5 TRPM1 promoter luciferase, 24 h;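 active = mean inhibition across replicates of 60% or more, whatever share of single replicates reaches that level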
CHOP inh: inhibitors of CHOP promoter induction, primary screen, cell-based, unfolded protein response, luciferase reporter. 3.8% of 220,000 active. AID 2732, 2010. CHO-K1 CHOP-promoter luciferase, tunicamycin-induced, 15-18 h. inhibition, % at 10 µM;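 active = compounds that reduced the stress-induced luciferase reporter signal by more than about 70% of percent inhibition, limit read from the data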;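 note: 0% = tunicamycin plus vehicle and 100% = wells without tunicamycin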
CF NFkB inh: inhibitors of PAF-induced NF-kB signaling, primary screen, cell-based, GFP fluorescence, uHTS; 0.86% of 360,000 active; inhibition, % at 5 µM; AID 588850, 2011; KKLEB NF-kB-GFP reporter, GFP fluorescence overnight;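 active = at least 50% inhibition at 5 µM, scaled per plate between neutral and stimulator controls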;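 note: PAF is a Pseudomonas aeruginosa culture filtrate used as stimulus; plate controls were PAF-stimulated DMSO wells for no effect and unstimulated DMSO wells for full effect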
HIF-2a block: HIF-2a reporter inhibitors, primary screen, luminescence, 786-0 RCC cells | 786-0 RCC cells HIF-2a reporter, luciferase luminescence, overnight | inhibition, % at 18.8 µM | AID 624352, 2012 | 0.72% of 360,000 active;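 active = inhibition of the luminescence signal of 40% or more relative to plate controls, in a single-dose primary screen at 18.75 µM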
Active calls of the source: *. Compounds with a hit are over-represented: about 4.3% of the library has one in this group of screens.

`C[C@H]1[C@H](C)CC[C@]2(C)CC[C@]3(C)C(=CC[C@@H]4[C@@]5(C)CC[C@@H](O)[C@](C)(C(=O)O)[C@@H]5CC[C@]43C)[C@H]12` gave CHOP inh 1.
N#Cc1c(N)nc(SCC(=O)NC2CCCCC2)c(C#N)c1-c1ccc(Cl)cc1 was read as KKLEB cytotox 6, Peg3 promoter 74*, TRPM1 prom inh -2, CHOP inh 20, CF NFkB inh -2 and HIF-2a block -4.
`Cc1ccc(C)c(C(=O)CN2C(=O)c3ccccc3C2=O)c1` gave KKLEB cytotox -1, Peg3 promoter 11, TRPM1 prom inh -1, CF NFkB inh 7 and HIF-2a block -13.
`CC1=CCP(=O)(c2ccccc2)C1` (stereo unspecified) gave KKLEB cytotox 0, Peg3 promoter 5, TRPM1 prom inh 4, CHOP inh 72*, CF NFkB inh -10 and HIF-2a block 18.
Cc1ccc(/C=[N+](/C)[O-])cc1 was read as KKLEB cytotox 8, Peg3 promoter 2, TRPM1 prom inh 5, CHOP inh 4, CF NFkB inh -2 and HIF-2a block 10.
`COc1ccccc1Cc1c(-c2ccccc2)nc2c(C)cc(Br)cn12` gave KKLEB cytotox -15, Peg3 promoter -31, CF NFkB inh 25 and HIF-2a block -23.
Screening CCc1csc(CCNC(=O)C2CCC(=O)N(CCc3cccc(F)c3)C2)n1 (stereo unspecified) returned KKLEB cytotox 2, Peg3 promoter 9, TRPM1 prom inh 0, CF NFkB inh -19 and HIF-2a block 4.
Cc1ccccc1CN1CCN(C(=O)CC(C)C)CC1 was read as KKLEB cytotox -11, Peg3 promoter 0, TRPM1 prom inh -2, CF NFkB inh -9 and HIF-2a block 12.
O=C(COc1ccc(Cl)cc1Br)NC(=O)NCc1ccccc1 was read as KKLEB cytotox -6, Peg3 promoter -53, TRPM1 prom inh -24, CHOP inh 84*, CF NFkB inh -8 and HIF-2a block -65.
For CCN(Cc1ccccc1)S(=O)(=O)c1ccc(C(=O)N(CCCN(C)C)c2nc3c(C)c(C)ccc3s2)cc1 the results were KKLEB cytotox -24, Peg3 promoter 93*, TRPM1 prom inh -4, CF NFkB inh 30 and HIF-2a block -2.
Screening Cc1ccc(/C=N/NC(=O)CSc2nc3ccccc3c(=O)n2-c2ccccc2)s1 returned KKLEB cytotox 8, Peg3 promoter -1, TRPM1 prom inh -6, CHOP inh -21, CF NFkB inh -12 and HIF-2a block 6.
`CCC(c1nnnn1CCc1ccccc1)N(Cc1ccco1)Cc1cc2c(C)ccc(C)c2[nH]c1=O` (stereo unspecified) gave KKLEB cytotox -4, Peg3 promoter 14, TRPM1 prom inh 5, CHOP inh 90*, CF NFkB inh 12 and HIF-2a block 19.
For CC1C/C(=N/NC(=O)c2ccc(CSc3nc4ccccc4[nH]3)cc2)CC(C)(C)C1 (stereo unspecified) the results were KKLEB cytotox -7, Peg3 promoter -11, TRPM1 prom inh -2, CHOP inh 75*, CF NFkB inh 14 and HIF-2a block 11.
For Cc1ccc(C(C)C)c(OCc2ccc(C(=O)N/N=C/c3cccc(O)c3O)cc2)c1 the results were KKLEB cytotox 1, Peg3 promoter 14, TRPM1 prom inh 83*, CHOP inh 107*, CF NFkB inh 25 and HIF-2a block 71*.
`O=C(NCc1cccs1)c1ccc(CS(=O)Cc2ccc(Cl)cc2)o1` (stereo unspecified) gave KKLEB cytotox -6, Peg3 promoter -2, CF NFkB inh -5 and HIF-2a block 13.
Screening Fc1ccccc1N1CC(c2ccccc2)C(c2cccs2)=N1 (stereo unspecified) returned KKLEB cytotox -1, Peg3 promoter 6, TRPM1 prom inh 4, CHOP inh 71*, CF NFkB inh 8 and HIF-2a block -28.
For Cc1cccc(N2CCN(C(=O)C3CCC(=O)N(Cc4ccccc4F)C3)CC2)c1C (stereo unspecified) the results were KKLEB cytotox 8, Peg3 promoter -16, TRPM1 prom inh -13, CF NFkB inh -42 and HIF-2a block -37.
`O=c1c(C=Nc2cccc(C(F)(F)F)c2)c[nH]n1-c1cccc(Cl)n1` gave KKLEB cytotox -10, Peg3 promoter 2, TRPM1 prom inh 2, CHOP inh 53, CF NFkB inh 6 and HIF-2a block 8.
Screening Cc1ccc2c(c1)c1c(n2CC(O)CNC2CCCCC2)CCCC1 (stereo unspecified) returned KKLEB cytotox 1, Peg3 promoter 102*, TRPM1 prom inh 12, CHOP inh 94*, CF NFkB inh 15 and HIF-2a block -13.
Screening CCc1c(-c2ccccc2F)ncn1Cc1cccc(-c2ccccc2)c1 returned HIF-2a block -15.
Screening O=C(CN1CCCc2ccccc21)N/N=C/c1ccccc1 returned KKLEB cytotox -4, Peg3 promoter -156, TRPM1 prom inh -5, CHOP inh 43, CF NFkB inh -4 and HIF-2a block -202.
`O=c1cccccc1NCc1ccccc1` gave KKLEB cytotox 6, Peg3 promoter -11, TRPM1 prom inh -23, CHOP inh -20, CF NFkB inh 1 and HIF-2a block -59.
`ClC(Cl)c1nnc(-c2ccccc2)c(-c2c[nH]c3ccccc23)n1` gave KKLEB cytotox 2, Peg3 promoter 48, TRPM1 prom inh 42, CHOP inh 80*, CF NFkB inh -6 and HIF-2a block 2.
Screening CCS(=O)(=O)c1ccc2oc(Nc3ccc(C(C)(C)C)cc3)nc2c1 returned KKLEB cytotox -4, Peg3 promoter 8, TRPM1 prom inh 9, CHOP inh 72*, CF NFkB inh 11 and HIF-2a block 9.
For CC1(C)Cc2ccccc2C(/C(=N\Nc2cccc(Cl)c2)C(N)=O)=N1 the results were KKLEB cytotox -12, Peg3 promoter 40, TRPM1 prom inh -2, CHOP inh 87*, CF NFkB inh 27 and HIF-2a block 22.
Screening Cc1noc(C)c1C(=O)N1CCCC(C)(C(=O)NS(=O)(=O)C2CC2)C1 (stereo unspecified) returned KKLEB cytotox 11, Peg3 promoter -10, CF NFkB inh -17 and HIF-2a block 11.
`COc1ccc(Br)cc1CNC(=O)CCc1nc(-c2ccc(C)cc2)no1` gave KKLEB cytotox -16, Peg3 promoter 18, TRPM1 prom inh 3, CHOP inh 76*, CF NFkB inh 12 and HIF-2a block 2.
Cc1ccc2oc(=O)n(CCOc3ccccc3Cl)c2c1 was read as KKLEB cytotox 8, Peg3 promoter 6, CHOP inh 93*, CF NFkB inh 2 and HIF-2a block -19.
